Compound activity (PubChem BioAssay)
Compounds with a hit are over-represented: about 1.2% of the library has one in this group of screens.
HttQ103 aggreg – reduces HttQ103-GFP aggregates in PC12 cells; 220,000 compounds, 1.1% hits; Potency, µM (series often up to 46.1 µM), for the others: at the highest dose activity change, negative = inhibition, most hits filed as inhibitors; PC12 HttQ103-GFP aggregates, Acumen cytometry, 40 h; AID 1688; note: potency is the fitted concentration of half-maximal effect; % is set by controls: 0 for no effect and ±100 for the full control effect; nearly all actives have a fitted effect of over 60% in size
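Compounds (qHTS titration) were added to PC12 cells expressing an ecdysone-driven HTT exon 1 Q103–GFP fusion after induction with 100 nM tebufenozide. Aggregate formation was measured as GFP objects in cell lysates.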
GLA spleen mod – alpha-galactosidase A (human) modulation. human spleen homogenate, 4MU-alpha-Gal fluorescence, 40 min. Potency, µM (top dose mostly 80 µM), for the others: at the highest dose activity change, negative = inhibition, most hits filed as inhibitors. 240,000 compounds, 0.008% hits. P06280. AID 2107;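 note: potency is the fitted concentration of half-maximal effect; 0% = enzyme with vehicle and -100% = no enzyme basal signal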
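Inhibition or activation of alpha-galactosidase in human spleen homogenate is scored by 4-MU fluorescence after 40 min at 37C, pH 5.0, with 1 mM substrate. AC50s come from concentration-response fitted to the Hill equation.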
GLA inh pH 4.5 – alpha-galactosidase A (human) inhibition, pH 4.5. 230,000 tested, under 10 active. activity change, negative = inhibition, % at 105 µM. AID 1467. purified enzyme, 4-MU-alpha-Gal fluorescence, pH 4.5. P06280;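 note: 0% = full activity with enzyme and -100% = basal without enzyme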
HTT cytoprotect – cytoprotection in Huntington HTT-Q103 PC12 cell model | Potency, µM (highest dose often 56.4 µM), for the others: cytoprotection (ATP increase), actives largely listed as activators | AID 1471 | PC12 HTT-Q103 induced, cytoprotection, ATP luminescence, 40 h | 230,000 compounds, 0.14% hits; note: potency is the fitted concentration of half-maximal effect; % of control where 0% means no effect; nearly all actives have a fitted effect of over 45% in size
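ATP quantification (ATPlite) reports survival of PC12 cells in which tebufenozide, 100 nM final, switches on Htt exon 1 with 103 glutamines linked to GFP; compounds are titrated.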
PKM2 activator – increases activity of human pyruvate kinase M2; 260,000 compounds, 0.34% hits; purified PKM2, Kinase-Glo ATP luminescence, activation; response scale: 0% is enzyme alone, no compound; Potency, µM (highest dose often 57.5 µM), without a hit: at the highest dose activation, most hits filed as activators; P14618; note: potency is the fitted concentration of half-maximal effect; % is set by controls: 0 for no effect and ±100 for the full control effect; nearly all actives have a fitted effect of over 55% in size
Target sequence (P14618 whole entry, looked up): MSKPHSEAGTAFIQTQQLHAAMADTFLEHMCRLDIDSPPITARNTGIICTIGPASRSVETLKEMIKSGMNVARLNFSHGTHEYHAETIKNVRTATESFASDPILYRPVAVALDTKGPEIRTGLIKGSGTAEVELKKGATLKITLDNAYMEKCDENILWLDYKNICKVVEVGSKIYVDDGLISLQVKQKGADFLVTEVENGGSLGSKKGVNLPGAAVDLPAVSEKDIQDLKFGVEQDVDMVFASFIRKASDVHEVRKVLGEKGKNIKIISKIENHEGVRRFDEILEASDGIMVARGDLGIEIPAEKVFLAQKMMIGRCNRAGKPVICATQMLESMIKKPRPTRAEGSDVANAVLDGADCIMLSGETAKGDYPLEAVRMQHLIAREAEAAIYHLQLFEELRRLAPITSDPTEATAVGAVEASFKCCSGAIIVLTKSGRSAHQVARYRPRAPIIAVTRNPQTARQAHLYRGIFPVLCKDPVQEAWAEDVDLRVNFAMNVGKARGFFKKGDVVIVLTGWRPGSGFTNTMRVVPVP
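Purified hPK-M2 (>95% pure) converted ADP (0.1 mM final) to ATP with 0.5 mM PEP in 50 mM imidazole pH7.2, KCl, MgCl2, Tween 20, BSA; 1 h at room temperature. ATP detected by Kinase-Glo luminescence.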
HeLa viability – counter-screen for pyruvate kinase M2 activators: HeLa cytotoxicity; HeLa viability, CellTiter-Glo ATP luminescence, 24 h; shares compounds with PKM2 activator; 230 tested, under 10 active; activity change, negative = cytotoxicity, % at 57.5 µM; note: % of control where 0% means no effect
An asterisk follows results filed as active; ? = inconclusive; . = no result shown; [ ] = remark or other dose. Calls come from the whole dose curve; as a rule, active = well fitted curve in the direction sought with a large enough effect; inconclusive = small, poorly fitted or top-dose-only effect, or another doubt; inactive = no such curve, though single readings can be large; an effect the other way counts as inactive or inconclusive.

SMILES | HttQ103 aggreg | GLA spleen mod | GLA inh pH 4.5 | HTT cytoprotect | PKM2 activator | HeLa viability
N#Cc1ccc(CSc2ncnc3c2cnn3Cc2ccccc2)cc1 | ? | -6% | -2 | -17%[0.074 µM] | 20µM* | -2
CC(=O)OC[C@@H]1O[C@H](C/C=N\OC[C@@H](C)[C@H](OCc2ccccc2)C(C)C)C=C[C@@H]1OC(C)=O | . | -4%[17.5 µM] | . | 0%[10 µM] | . | .
NCC1CCCCC1CC(=O)O (configuration not stated) | . | 19% | 3 | 7% | . | .
COc1ccc(COC(=O)N/N=C2/C[C@@H](O)[C@@H](O)[C@@H]3[C@H]4C(=O)N(c5ccc(F)cc5F)C(=O)[C@@H]4CC[C@@H]23)cc1 | . | -6%[17.5 µM] | . | -30%[10 µM] | . | .
S=C(c1ccc(-c2ccc(Cl)cc2Cl)o1)N1CCCC1 | 1%[9.22 µM] | 7% | -24 | -25%[10 µM] | 8.9µM* | 5
Cc1cc2c(s1)c1cnn(CC(=O)NCCc3ccccc3)c(=O)c1n2C | 6% | -6% | 3 | -4% | -4% | .
O=S(=O)(c1ccc2ccccc2c1)N1CCN(S(=O)(=O)c2ccc3ccccc3c2)CC1 | . | . | . | 0%[10 µM] | . | .
Cc1ccc(C)c2[nH]c(=O)c(CN(Cc3ccco3)C(=O)Nc3ccccc3)cc12 | ? | -4% | -10 | -107% | 7.9µM* | ?
Cc1cccc(CN2CCN(c3nc4nonc4nc3NC3CC3)CC2=O)c1 | -14%[9.22 µM] | -3% | 8 | -2%[10 µM] | 3.5µM* | -4
Cc1ccc(C)c(NC(=O)c2ccccc2Sc2ccc([N+](=O)[O-])cc2Cl)c1 | -10% | 3% | -3 | ? | 6% | .
CN1CCOc2ccc(S(=O)(=O)N3CCN(S(=O)(=O)c4c(F)cccc4F)CC3)cc21 | . | . | . | . | . | 4
CN1CCN(C2=Cc3ccccc3Sc3cc(F)c(Cl)cc32)CC1 | ? | -4% | -13 | -4%[10 µM] | 3% | .
COc1cc2c(C(=O)NCc3ccc(C)o3)cn(CC(C)C)c(=O)c2cc1OC | 18% | -6% | 3 | -27% | 14µM* | 2
O=S(=O)(NCCCCCNS(=O)(=O)c1c(F)cccc1F)c1ccc2c(c1)OCCO2 | . | . | . | . | . | -2
Cc1nn(Cc2ccccc2)c(Cl)c1/C=N/NC(=O)c1cccnc1 | 6% | 3% | 3 | . | -9% | .
CC(C)Sc1nc2c([nH]1)c(=N)ncn2Cc1ccccc1 | ? | -2% | 1 | 8% | 14µM* | -1
CC1(C)CCc2cc(S(=O)(=O)N3CCN(S(=O)(=O)c4c(F)cccc4F)CC3)ccc2O1 | . | . | . | . | . | -21
Cc1ccc2oc(C(=O)N(C)Cc3ccc(C)o3)c(C)c2c1 | . | . | . | . | 6.3µM* | 2
O=S(=O)(c1ccc2c(c1)OCCO2)N1CCCN(S(=O)(=O)c2c(F)cccc2F)CC1 | . | . | . | . | . | -13
CCCN1C(=O)S/C(=C/c2ccc(N3CCOCC3)o2)C1=O | 7%[9.22 µM] | 14% | -17 | 1%[10 µM] | 1µM* | 0
O=C(Cn1nnc(-c2ccccc2)n1)N1CCN(S(=O)(=O)c2ccc(Cl)cc2)CC1 | -4% | 5% | -14 | -7% | 2.5µM* | 3
Cc1oc(=O)c(NC(=O)c2ccc(Cl)cc2)cc1C(=O)c1ccccc1 | ? | 7% | -7 | ? | 6.3µM* | 2
C=C(C)C(O)/C=C/c1ccc(C)cc1 (configuration not stated) | . | -1%[17.5 µM] | . | -3%[10 µM] | . | .
N#CC1=C(N)Oc2n[nH]c(-c3ccccc3)c2C12C(=O)Nc1ccccc12 (configuration not stated) | 17% | -2% | -3 | -23%[10 µM] | -1% | .
